Source: publication PMC8384837, “Expanding the binding specificity for RNA recognition by a PUF domain”

Experiments:
Test in all cases: yeast three-hybrid, YBZ-1, SC-Leu-His + 0.5 mM 3-AT, 4 days
Details in all cases: tags: N-Gal4 AD-HA kept; label: inside an RPR1-promoter hybrid RNA with tandem MS2 sites; ssRNA
PUM1 PUF domain R7-ISG = PUM1 PUF domain R7-ISG (Homo sapiens, UniProt Q14671 828-1176, S1079I;N1080S;E1083G)
How it was run: (§1)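 Repeat regions from input (SC-Leu) and selection (SC-Leu-His + 0.5 mM 3-AT) plates were PCR-amplified and Illumina-sequenced after four days of growth. The cells were strain YBZ-1 with a LexA–MS2 coat fusion and a HIS3 reporter, co-expressing Pumilio-1 PUF domain libraries and matching RNA elements from a centromeric plasmid. The interaction score is the log change in variant frequency from input to selection, taken in log2 with a pseudocount of 1 for absent variants.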

PUM1 PUF domain R5-KRK = PUM1 PUF domain R5-KRK (Homo sapiens, UniProt Q14671 828-1176, C1007K;Q1011K)
How it was run: as §1

PUM1 PUF domain R5-KVE = PUM1 PUF domain R5-KVE (Homo sapiens, UniProt Q14671 828-1176, C1007K;R1008V;Q1011E)
How it was run: as §1

PUM1 PUF domain R8-KFY = PUM1 PUF domain R8-KFY (Homo sapiens, UniProt Q14671 828-1176, N1122K;Y1123F;Q1126Y)
How it was run: as §1

PUM1 PUF domain R2-RVT = PUM1 PUF domain R2-RVT (Homo sapiens, UniProt Q14671 828-1176, N899R;Y900V;Q903T)
How it was run: as §1

PUM1 PUF domain R3-PFV = PUM1 PUF domain R3-PFV (Homo sapiens, UniProt Q14671 828-1176, C935P;R936F;Q939V)
How it was run: as §1

PUM1 PUF domain R3-SRF = PUM1 PUF domain R3-SRF (Homo sapiens, UniProt Q14671 828-1176, C935S;Q939F)
How it was run: as §1

PUM1 PUF domain R3-FYS = PUM1 PUF domain R3-FYS (Homo sapiens, UniProt Q14671 828-1176, C935F;R936Y;Q939S)
How it was run: as §1

PUM1 PUF domain R4-VPC = PUM1 PUF domain R4-VPC (Homo sapiens, UniProt Q14671 828-1176, N971V;H972P;Q975C)
How it was run: as §1

PUM1 PUF domain R2-NWP = PUM1 PUF domain R2-NWP (Homo sapiens, UniProt Q14671 828-1176, Y900W;Q903P)
How it was run: as §1

Sequence: GGCUAGAACUAGUGGAUCCCCCGGCGCCCGGCGGCUCGAGCCCGGGUAAGUUUAAAUAGUCUGCAUGCCGCCGGGCGCCAUGCCUGCAGGUCGACUCUAGAAAACAUG
- binding signal (PUM1 PUF domain R7-ISG): 5.55 log2 enrichment (interaction score)

Sequence: GGCUAGAACUAGUGGAUCCCCCGGCGCCCGGCGGCUCGAGCCCGGGUAAGUGUCAAUAGUCUGCAUGCCGCCGGGCGCCAUGCCUGCAGGUCGACUCUAGAAAACAUG
- binding signal (PUM1 PUF domain R5-KRK): 3.89 log2 enrichment (interaction score)
- binding signal (PUM1 PUF domain R5-KVE): 2.24 log2 enrichment (interaction score)

Sequence: GGCUAGAACUAGUGGAUCCCCCGGCGCCCGGCGGCUCGAGCCCGGGUAAGCGUAAAUAGUCUGCAUGCCGCCGGGCGCCAUGCCUGCAGGUCGACUCUAGAAAACAUG
- binding signal (PUM1 PUF domain R8-KFY): 2.74 log2 enrichment (interaction score)

Sequence: GGCUAGAACUAGUGGAUCCCCCGGCGCCCGGCGGCUCGAGCCCGGGUAAGUGUAAAGAGUCUGCAUGCCGCCGGGCGCCAUGCCUGCAGGUCGACUCUAGAAAACAUG
- binding signal (PUM1 PUF domain R2-RVT): 2.17 log2 enrichment (interaction score)

Sequence: GGCUAGAACUAGUGGAUCCCCCGGCGCCCGGCGGCUCGAGCCCGGGUAAGUGUAAAUAGUCUGCAUGCCGCCGGGCGCCAUGCCUGCAGGUCGACUCUAGAAAACAUG
- binding signal (PUM1 PUF domain R3-PFV): 3.44 log2 enrichment (interaction score)
- binding signal (PUM1 PUF domain R3-SRF): 2.58 log2 enrichment (interaction score)
- binding signal (PUM1 PUF domain R3-FYS): 3.03 log2 enrichment (interaction score)
- binding signal (PUM1 PUF domain R4-VPC): 2.65 log2 enrichment (interaction score)
- binding signal (PUM1 PUF domain R2-NWP): 4.83 log2 enrichment (interaction score)
- binding signal (PUM1 PUF domain R8-KFY): 2.5 log2 enrichment (interaction score)

Sequence: GGCUAGAACUAGUGGAUCCCCCGGCGCCCGGCGGCUCGAGCCCGGGUAAGUGUUAAUAGUCUGCAUGCCGCCGGGCGCCAUGCCUGCAGGUCGACUCUAGAAAACAUG
- binding signal (PUM1 PUF domain R5-KRK): 2.98 log2 enrichment (interaction score)

Sequence: GGCUAGAACUAGUGGAUCCCCCGGCGCCCGGCGGCUCGAGCCCGGGUAAGUGUAAUUAGUCUGCAUGCCGCCGGGCGCCAUGCCUGCAGGUCGACUCUAGAAAACAUG
- binding signal (PUM1 PUF domain R3-PFV): 2.52 log2 enrichment (interaction score)

Sequence: GGCUAGAACUAGUGGAUCCCCCGGCGCCCGGCGGCUCGAGCCCGGGUAAGUGUACAUAGUCUGCAUGCCGCCGGGCGCCAUGCCUGCAGGUCGACUCUAGAAAACAUG
- binding signal (PUM1 PUF domain R4-VPC): 3.7 log2 enrichment (interaction score)
